Our source for the growth inhibition values is PubChem BioAssay (NCI).

About 79,000 compounds went through this panel and 15% of them were active in at least one assay; those are over-represented in the sample as a whole. A number with no mark means an inactive call. Calls of active or inactive are those of the source. Cut-off read from the data, not from the text of the source: active = growth inhibition above about 70%; inactive = the rest.

Assay [1] in a line: NCI Yeast Anticancer Drug Screen. Data for the rad50 strain (AID 155).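 Note: 0% = growth of vehicle-only cultures of the same strain.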 The settings on record: S. cerevisiae rad50 strain growth inhibition; at 50.0 µM; active compounds read high. The essentials:
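Readout: growth inhibition relative to vehicle-treated cultures. Compound exposure was carried out in a genetically defined yeast strain deficient in DNA damage repair.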

The nature of assay [2]: NCI Yeast Anticancer Drug Screen. Data for the mec2-1 strain (AID 157). The settings on record: S. cerevisiae mec2-1 strain, at 50.0 µM, active compounds read high. Put shortly: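 Compounds were applied to mec2-1 yeast cells. Their growth was then compared with that of vehicle-treated cultures to give growth inhibition.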
Assay [3] in a line: NCI Yeast Anticancer Drug Screen. Data for the sgs1 mgt1 strain (AID 161).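 Note: 0% = growth of cultures given vehicle only.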 The settings on record: S. cerevisiae sgs1 mgt1 strain, at 50.0 µM, active compounds read high. Put shortly: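 This yeast growth screen uses a strain with defined DNA-repair lesions; compound-treated growth is compared with vehicle-treated growth.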
A short description of assay [4]: NCI Yeast Anticancer Drug Screen. Data for the cln2 rad14 strain (AID 165).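 Note: 0% = growth equal to vehicle treated cultures.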 The settings on record: S. cerevisiae cln2 rad14 strain, at 50.0 µM, active compounds read high. Put shortly: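 Strain: cln2 rad14 yeast, altered in cell cycle control and DNA damage repair. Read-out: growth inhibition vs vehicle.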
The nature of assay [5]: NCI Yeast Anticancer Drug Screen. Data for the bub3 strain (AID 167). The settings on record: S. cerevisiae bub3 mutant strain, at 50.0 µM, active compounds read high. Put shortly: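 Readout: yeast growth inhibition, expressed relative to vehicle-only wells. The test organism is a mutant strain from a panel with lesions in DNA repair or checkpoint genes.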
Assay [6] in a line: NCI Yeast Anticancer Drug Screen. Data for the mlh1 rad18 strain (AID 175). The settings on record: S. cerevisiae mlh1 rad18 strain growth inhibition; at 50.0 µM; active compounds read high. Put shortly: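 A repair-deficient yeast strain is exposed to test compound, and growth is scored relative to vehicle-treated controls.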

Consider `O=c1oc2ccccc2c(O)c1C(c1cc(OCc2ccccc2)cc(OCc2ccccc2)c1)c1c(O)c2ccccc2oc1=O`, for which the growth inhibition is -12.1% in assay [1]; -2.85% in assay [2]; -2.1% in assay [3]; -19.4% in assay [4]; -11.7% in assay [5]; -16.6% in assay [6].
Regarding `COC(=O)/C=C/c1ccccc1`, the growth inhibition in assay [1] is 17.4%; in assay [2], -14.3%; in assay [3], -15.6%; in assay [4], -1.2%; in assay [5] it was -27.9%; in assay [6], 19.4%.
With `CN(C)c1ccc(C2(c3ccc(N(C)C)cc3)NNC(=O)c3cc(N(C)C)ccc32)cc1`, the growth inhibition was 21.4% in assay [1]; 5% in assay [2]; 13.2% in assay [3]; 16.8% in assay [4]; -3.15% in assay [5]; 1.8% in assay [6].
As to `OCC(O)C(O)C(O)c1nn(-c2ccccc2)c2nc3ccc(Cl)cc3nc12` (stereo not given), the growth inhibition in assay [1] is -0.8%; in assay [2], 9%; in assay [3], 6.05%; in assay [4], -3.8%; in assay [5] it was 9.25%; in assay [6], 5.3%.
As for `O=C(O)c1ccc(-c2c3ccc(=O)cc-3oc3cc(O)ccc23)cc1`, the growth inhibition in assay [1] is 18%; in assay [2], -30.1%; in assay [3], 6.05%; in assay [4], 22.1%; in assay [5] it was 23.9%; in assay [6], 20.4%.
Consider `CC(C)CCCC(C)C1CCC2C3CC=C4CC(OP(=O)(N5CC5)N5CC5)CCC4(C)C3CCC12C` (stereo not given), for which the growth inhibition was 26.8% in assay [1]; 1.4% in assay [2]; 11.4% in assay [3]; 19.3% in assay [4]; -4.1% in assay [5]; 12.2% in assay [6].
As to `BrCCC[n+]1ccc2ccccc2c1-c1nccc2ccccc12`, the growth inhibition in assay [1] is 50.7%; in assay [2], 16.1%; in assay [3], 54.2%; in assay [4] it was 33.2%; in assay [5], 5.05%; in assay [6], 49.5%.
For the molecule `CCOC(=O)Cc1cc(C)c2ccccc2n1`, the growth inhibition in assay [1] was -7.75%; in assay [2], -5.65%; in assay [3], 4.3%; in assay [4] it was -19.6%; in assay [5], -9.4%; in assay [6], 7.45%.
On to `CC1(C2(C)Nc3ccccc3O2)Nc2ccccc2O1` (stereo not given), for which the growth inhibition in assay [1] was 10.2%; in assay [2] it was 8.35%; in assay [3], 9.95%; in assay [4], -36.8%; in assay [5] it was 3.65%; in assay [6] it was 9.05%.
`CC(COc1ccc(Cl)cc1)OS(=O)(=O)CCCl` (stereo not given): the growth inhibition in assay [1] is 14.3%; in assay [2] it was 13%; in assay [3], -16.1%; in assay [4], -16.1%; in assay [5], -1.1%; in assay [6], -4.65%.
Regarding `O=C(CCc1cc(O)ccc1O)OCCc1ccccc1`, the growth inhibition was 30.9% in assay [1]; 71.2% (active) in assay [2]; 91.6% (active) in assay [3]; 85.3% (active) in assay [4]; 88.4% (active) in assay [5]; 91.5% (active) in assay [6].
As to `CN(C)S(=O)(=O)C=C(c1ccccc1)c1ccccc1`, the growth inhibition in assay [1] is 1.25%; in assay [2] it was 4.1%; in assay [3], 17.4%; in assay [4] it was -5.1%; in assay [5], 15.3%; in assay [6] it was -0.2%.
Take `CC(=O)CCn1ncc(Cl)c(Cl)c1=O`: the growth inhibition was 1.4% in assay [1]; -18.3% in assay [2]; 3.6% in assay [3]; 7.7% in assay [4]; 1.15% in assay [5]; 4.3% in assay [6].
Take `C(=N/Nc1ccccn1)/NN/C=N/Nc1ccccn1`: the growth inhibition in assay [1] was -7.6%; in assay [2], 6.25%; in assay [3] it was -3.8%; in assay [4], 7.1%; in assay [5], -2.45%; in assay [6], -4.9%.
As for `Ic1ccc(-n2cccc2)cc1`, the growth inhibition in assay [1] is 8.4%; in assay [2], 5.55%; in assay [3], -1.7%; in assay [4], -3.25%; in assay [5], 13.8%; in assay [6], -18.6%.
On to `CCOC(=O)c1cc(=O)[nH]c(N)n1`, for which the growth inhibition was -6.4% in assay [1]; -10.8% in assay [2]; -1.55% in assay [3]; -38.2% in assay [4]; 10.4% in assay [5]; -4.15% in assay [6].
For the molecule `O=C1/C(=C/c2ccc([N+](=O)[O-])cc2)CCCc2ccccc21`, the growth inhibition was 11.1% in assay [1]; 6.8% in assay [2]; 22.9% in assay [3]; -22.3% in assay [4]; -0.95% in assay [5]; 21.9% in assay [6].
On to `COC(=O)C([O][Ge]([CH3])([CH3])[CH3])c1ccccc1` (stereo not given), for which the growth inhibition in assay [1] was 8.75%; in assay [2], -15.1%; in assay [3], -1.5%; in assay [4] it was 21.2%; in assay [5] it was -12.9%; in assay [6], -12.7%.
Regarding `CC(=O)OCc1cc2c(cc1CNCc1ccccc1)OCO2`, the growth inhibition in assay [1] was 12.5%; in assay [2] it was -2.15%; in assay [3], 7.25%; in assay [4], -31.4%; in assay [5], 5%; in assay [6], 7.25%.
Take `COc1ccc(CCNC(=O)C(Sc2ccccn2)c2ccccc2)cc1OC` (stereo not given): the growth inhibition is 20.6% in assay [1]; -29.4% in assay [2]; 5.35% in assay [3]; 23.1% in assay [4]; 30.6% in assay [5]; 27.8% in assay [6].
